Only some compounds are listed: those with a hit (about 2.6% of all), similar ones and a draw of the others.
Mcl1 Bid PPI: Mcl-1/Bid interaction inhibition; Q07820; actives 0.97% (n = 220,000); AID 1021; TR-FRET Mcl-1/Bid-Dy647 peptide binding, 1536-well; inhibition, % at 21.7 µM;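 active means compounds that cut the binding signal by more than half at the single screening dose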;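 further: His-tagged Mcl-1 with europium anti-His antibody binding Bid BH3 peptide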
14-3-3 Bad inh: disrupts binding of bovine 14-3-3 zeta to phospho-Bad peptide; inhibition, % at 21.7 µM; P63103; AID 781; TR-FRET 14-3-3zeta/Dy647-pBad peptide displacement, 1 h; actives 0.71% (n = 220,000);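 active means inhibition above about 70%, limit read from the data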
Target sequence (P63103 whole entry, looked up): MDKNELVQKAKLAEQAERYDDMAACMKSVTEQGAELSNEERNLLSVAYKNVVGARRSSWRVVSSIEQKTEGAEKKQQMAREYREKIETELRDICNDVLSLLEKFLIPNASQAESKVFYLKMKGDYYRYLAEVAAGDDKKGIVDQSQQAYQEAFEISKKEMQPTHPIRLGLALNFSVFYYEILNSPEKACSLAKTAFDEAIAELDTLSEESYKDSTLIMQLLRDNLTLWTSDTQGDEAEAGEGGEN
Mcl1-Noxa inh: disrupts binding of human Mcl-1 to Noxa peptide | Q07820 | TR-FRET Mcl-1/Noxa peptide binding, 2 h | inhibition, % at 21.7 µM | actives 1.5% (n = 220,000) | AID 1022;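 active means compounds that cut the protein-peptide binding signal by more than 50% relative to plate controls in a single-dose test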;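 further: His-tagged Mcl-1 with rhodamine Noxa BH3 peptide and terbium anti-His antibody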
MCL1-BIM inh: disrupts human MCL1 binding to BIM-BH3 peptide; actives 0.68% (n = 320,000); GST-MCL1 / FITC-Bim-BH3 fluorescence polarization; inhibition, % at 10.9 µM; Q07820; AID 2057;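 active means inhibition above the mean inhibition of all tested compounds plus 3 SD, set per campaign, cut at about 40% in these data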;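 further: higher means more loss of mP so more displacement of Bim peptide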
Mcl-1 Bim block: disrupts Bim peptide binding to human Mcl-1. Q07820. Bead-based flow cytometry, Bim peptide-Mcl-1 binding. inhibition, % at 10 µM. actives 0.1% (n = 190,000). AID 1009; in the data active means inhibition above about 40%
eIF4E-4G inh: eIF4E/eIF4G interaction inhibition in translation initiation | actives 0.37% (n = 220,000) | TR-FRET eIF4E-eIF4GI(517-606) binding, 2 h | P63073+Q04637 | inhibition, % at 21.7 µM;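 active means inhibition above about 30%, limit read from the data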
Bcl-xL conf: counter-screen for MCL1 inhibitors: confirmation of human Bcl-xL inhibitors; AID 2166; actives 54% (n = 1,700); GST-Bcl-xL / FITC-Bim BH3 peptide FP binding; shares compounds with MCL1-BIM inh; inhibition, % at 10.9 µM;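 active means inhibition above a cutoff equal to the mean inhibition of all tested compounds plus 3 SD, cut at about 30% in these data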
Target sequence (Q07817 whole entry, looked up): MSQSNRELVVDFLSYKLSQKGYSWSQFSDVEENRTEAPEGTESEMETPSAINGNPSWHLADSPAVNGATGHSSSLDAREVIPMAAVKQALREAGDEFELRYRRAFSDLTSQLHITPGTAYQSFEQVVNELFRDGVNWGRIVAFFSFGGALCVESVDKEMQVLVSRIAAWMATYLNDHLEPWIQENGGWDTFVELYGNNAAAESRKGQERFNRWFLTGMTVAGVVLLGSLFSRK
MCL1 inh confirm: confirmation of human MCL1 and BIM-BH3 interaction inhibitors. shares compounds with MCL1-BIM inh. GST-MCL1 / FITC-Bim-BH3 fluorescence polarization. inhibition, % at 10.9 µM. actives 61% (n = 1,700). AID 2168;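 active means inhibition above the average of all tested compounds plus 3 SD, cut at about 40% in these data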
Large screens that a line does not name were inactive (follow-up assays come after a bar, where shown).

CCOC(=O)c1c(C2CC2)csc1NC(=O)COC(=O)CCS(=O)(=O)c1ccc(C)cc1	none
Cn1nc(-c2ccccc2)cc1NS(=O)(=O)c1ccc(C#N)cc1	MCL1-BIM inh 97 (no result: Mcl-1 Bim block) | Bcl-xL conf inactive | MCL1 inh confirm inactive
O=C(OCCCOC(=O)c1ccccc1O)c1ccccc1O	none (no result: Mcl1 Bid PPI, 14-3-3 Bad inh, Mcl1-Noxa inh, Mcl-1 Bim block, eIF4E-4G inh)
COc1cccc(Cn2c(=S)[nH]c3ccc(N4CCOCC4)cc3c2=O)c1	MCL1-BIM inh 41.1 | Bcl-xL conf inactive | MCL1 inh confirm inactive
COC1CCN(C(=O)CC2C(=O)NCCN2CC(C)(C)C)CC1 (configuration not stated)	MCL1-BIM inh 50 | Bcl-xL conf inactive | MCL1 inh confirm inactive
COc1ccc2noc3c2c1C(=O)c1ccccc1-3	MCL1-BIM inh 117 (no result: Mcl1 Bid PPI, 14-3-3 Bad inh, Mcl1-Noxa inh, Mcl-1 Bim block, eIF4E-4G inh) | Bcl-xL conf 110 | MCL1 inh confirm 121
CCOc1ccc2nc(NC(=O)c3ccccn3)sc2c1	MCL1-BIM inh 55.8 (no result: Mcl-1 Bim block) | Bcl-xL conf inactive | MCL1 inh confirm inactive
CCC(C(=O)Nc1ccc([N+](=O)[O-])cn1)c1ccccc1 (configuration not stated)	none (no result: Mcl1 Bid PPI, 14-3-3 Bad inh, Mcl1-Noxa inh, Mcl-1 Bim block, eIF4E-4G inh)
CCN1CCN(Cc2c(O)ccc3c2O/C(=C\c2ccccc2)C3=O)CC1	MCL1-BIM inh 55 | Bcl-xL conf 59 | MCL1 inh confirm 62
Cn1ccc2cc3c(cc21)CCN3C(=O)Nc1cccnc1	MCL1-BIM inh 46 (no result: Mcl1 Bid PPI, 14-3-3 Bad inh, Mcl1-Noxa inh, Mcl-1 Bim block, eIF4E-4G inh) | Bcl-xL conf 39 | MCL1 inh confirm 50
CC1CCCN(c2nc3ccccc3nc2C(C#N)S(=O)(=O)c2ccccc2)C1 (configuration not stated)	MCL1-BIM inh 68.5 | Bcl-xL conf inactive | MCL1 inh confirm inactive
Cc1ccc(C(=O)OCC(=O)NC2CC2)cc1S(=O)(=O)N1CCOCC1	none (no result: Mcl1 Bid PPI, 14-3-3 Bad inh, Mcl1-Noxa inh, Mcl-1 Bim block, eIF4E-4G inh)
CCCCc1ccc(NC2=NCC(=O)N2CCc2ccccc2)cc1	none
CC1CCCN(Cc2c(O)ccc3c2O/C(=C\c2ccco2)C3=O)C1 (configuration not stated)	Mcl1-Noxa inh 58, MCL1-BIM inh 152 | Bcl-xL conf 119 | MCL1 inh confirm 133
C/C(=N\NC(=O)C1COc2ccccc2O1)c1ccc(Cl)s1 (configuration not stated)	none
C#CCOCCOCCOCCNc1nc(N2CCN(C(=O)C([C@@H](C)CC)n3cc(C(N)CC(C)C)nn3)CC2)nc(N2CCN(C(=O)[C@H](CCC(=O)O)n3cc(C(N)[C@H](C)CC)nn3)CC2)n1 (some centres not stated)	none
CC(=O)Nc1ccc(NC(=O)c2ccc(COc3ccc4c(C)cc(=O)oc4c3)cc2)cc1	none
COC(=O)CCC(=O)OC1(C)C(=O)C=C2C=C(C3CC3)OC=C2C1=O (configuration not stated)	MCL1-BIM inh 55.5 (no result: Mcl1 Bid PPI, 14-3-3 Bad inh, Mcl1-Noxa inh, Mcl-1 Bim block, eIF4E-4G inh) | Bcl-xL conf 48.4 | MCL1 inh confirm 70.5
O=C1CSC(c2ccc([N+](=O)[O-])cc2)N1c1ccc(O)cc1 (configuration not stated)	none (no result: Mcl1 Bid PPI, 14-3-3 Bad inh, Mcl1-Noxa inh, Mcl-1 Bim block, eIF4E-4G inh)
CN1CCc2c(sc(NC(=O)c3cc(Cl)sc3Cl)c2C(N)=O)C1	MCL1-BIM inh 48 (no result: Mcl1 Bid PPI, 14-3-3 Bad inh, Mcl1-Noxa inh, Mcl-1 Bim block, eIF4E-4G inh) | Bcl-xL conf inactive | MCL1 inh confirm inactive
S=C(NCCCN1CCOCC1)N(Cc1ccccc1)Cc1ccccc1	none (no result: Mcl1 Bid PPI, 14-3-3 Bad inh, Mcl1-Noxa inh, Mcl-1 Bim block, eIF4E-4G inh)
CC(C)(C)c1cc[n+](-c2[nH]c(=O)sc2/C=N/NC([S-])=Nc2ccccc2)cc1	MCL1-BIM inh 196.5 (no result: Mcl-1 Bim block) | Bcl-xL conf 160.5 | MCL1 inh confirm 188.9
COc1cccc(N2CCN(S(=O)(=O)c3ccc(-n4cnnn4)cc3)CC2)c1	none (no result: Mcl1 Bid PPI, 14-3-3 Bad inh, Mcl1-Noxa inh, Mcl-1 Bim block, eIF4E-4G inh)
COc1ccc(N=Nc2nc3cc(Br)c(Br)cc3n2C)c(OC)c1	MCL1-BIM inh active | Bcl-xL conf 176 | MCL1 inh confirm active
C/C=C/C=C/[C@H]1Cc2cc(O)cc(O)c2O1	Mcl1-Noxa inh 56.2, MCL1-BIM inh 67.2 (no result: Mcl-1 Bim block) | Bcl-xL conf 56.8 | MCL1 inh confirm 83.3
COc1ccc(CN2C(=NC(=O)C3CC3)SC3CS(=O)(=O)CC32)cc1OC (configuration not stated)	none (no result: Mcl1 Bid PPI, 14-3-3 Bad inh, Mcl1-Noxa inh, Mcl-1 Bim block, eIF4E-4G inh)
CN1CCc2c(sc(N)c2C(N)=O)C1	MCL1-BIM inh 65 | Bcl-xL conf inactive | MCL1 inh confirm inactive
COC(=O)c1cc(Br)ccc1NC(=O)Nc1ccc(C)cc1	none (no result: Mcl1 Bid PPI, 14-3-3 Bad inh, Mcl1-Noxa inh, Mcl-1 Bim block, eIF4E-4G inh)

Bioassay records as filed in PubChem.
